697 NFkB inh – lowers PMA/ionomycin-induced NF-kB signal in 697 B cells; 697 B-cell NF-kB luciferase reporter, 16 h; inhibition, % at 4 µM; AID 435022; 0.33% of 330,000 active; in the data active = inhibition above about 35%
H9c2 protect – modulators protecting cardiomyocytes from myocardial damage; H9c2 cardiomyocytes, H2O2 injury protection, ATPLite, 2 h; AID 588492; 0.63% of 360,000 active; protection from H2O2 cell death, % at 20 µM;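 active = compounds giving at least 50% protection of heart cells from peroxide-induced death in the single-dose screen, raw or plate-pattern-corrected value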
Gli-Sufu antag – blocks Gli-Sufu signaling in a luciferase reporter. Sufu-KO-LIGHT fibroblasts, Gli luciferase reporter luminescence. inhibition, % at 5 µM. 0.74% of 340,000 active. AID 588413;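 active = inhibition above about 55%, limit read from the data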
TAG inh – reduces triacylglycerol accumulation in H9c2 cells; Nile Red lipid (TAG) fluorescence; cells loaded with 200 µM oleic acid; inhibition, % at 12.5 µM; 0.66% of 230,000 active; AID 651582;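 active = pattern-corrected inhibition of lipid staining of at least 50% with the nuclear-stain viability signal not falling by more than 50%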
Jurkat NFkB inh – lowers PMA/ionomycin-induced NF-kB signal in Jurkat cells; PMA/ionomycin-induced NF-kB luciferase reporter, luminescence; inhibition, % at 4 µM; 0.53% of 330,000 active; in the data active = inhibition above about 50%
COUP-TFII inh – NR2F2 (human) inhibition, primary screen; P24468; HEK293T NGFI-A luciferase reporter, luminescence; inhibition, % at 8.6 µM; 0.7% of 370,000 active; AID 686940;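 active = inhibition above a per-plate cutoff, mean inhibition of test wells between control levels plus 3 SD, cut at about 38% in these data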;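 note: cells cotransfected with COUP-TFII expression vector driving the NGFI-A reporter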
Target sequence (P24468 whole entry, looked up): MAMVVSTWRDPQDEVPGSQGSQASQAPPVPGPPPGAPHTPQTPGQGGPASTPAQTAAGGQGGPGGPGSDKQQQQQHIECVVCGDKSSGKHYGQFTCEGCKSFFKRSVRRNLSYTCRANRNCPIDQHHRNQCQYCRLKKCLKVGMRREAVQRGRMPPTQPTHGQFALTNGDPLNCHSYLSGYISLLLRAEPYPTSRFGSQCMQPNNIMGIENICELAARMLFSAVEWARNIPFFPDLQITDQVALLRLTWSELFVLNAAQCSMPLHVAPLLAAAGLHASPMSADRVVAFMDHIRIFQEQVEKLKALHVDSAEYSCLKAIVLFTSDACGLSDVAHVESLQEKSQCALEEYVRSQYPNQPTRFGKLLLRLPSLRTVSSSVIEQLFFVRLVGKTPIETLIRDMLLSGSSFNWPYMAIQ
Jurkat NFkB conf – inhibitors of the PMA/ionomycin-induced NF-kB reporter in Jurkat cells, retest; inhibition, % at 4 µM; 27% of 2,700 active; AID 435020; Jurkat NF-kB luciferase, 16 h; shares compounds with Jurkat NFkB inh;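 active = inhibition reaching about 45% at 4 µM in either replicate, limit read from the data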
A number is an active result; 0 = inactive; - = no result shown. Sampled rows, rich in hits. Any-hit rate of the full collection: about 2.6%.

SMILES | 697 NFkB inh | H9c2 protect | Gli-Sufu antag | TAG inh | Jurkat NFkB inh | COUP-TFII inh | Jurkat NFkB conf
O=C(N/N=C/c1sc(N2CCOCC2)nc1-c1ccccc1)c1ccccc1Cl | 0 | 0 | 0 | 0 | 0 | 0 | -
Oc1c(N=Nc2ccc(F)cc2)ccc2ccccc12 | 0 | 0 | 0 | - | 0 | 0 | -
Cc1ccc2c(Cl)c(C(=O)NCC3CCCO3)sc2c1 (stereo not drawn) | 0 | 0 | 0 | - | 0 | 0 | 0
CCC[C@H]1[C@@H](NC(=O)C#Cc2ccccc2)CC[C@@]23CCCN2C(=O)CCC[C@@H]13 | - | - | - | - | - | 0 | -
Cc1ccc(NC(=O)/C(Cl)=C/c2ccccc2)cc1C | 0 | 0 | 0 | 0 | 0 | 0 | 0
COc1cc(OC)cc(C(=O)N/N=C/c2ccc(OC)c(COc3ccc(F)cc3)c2)c1 | 0 | 0 | 0 | 0 | 52 | 0 | 0
Cc1ccc(N(C)S(=O)(=O)c2ccc(-c3cc(C)no3)s2)cc1 | 0 | 0 | 0 | - | 51 | 0 | 0
C=CCOc1ccc2nc(NC(=O)OC)[nH]c2c1 | 0 | 0 | 0 | - | 72 | 0 | 0
O=C(NC(NNc1ccc([N+](=O)[O-])cc1)(C(F)(F)F)C(F)(F)F)c1ccccc1Cl | 0 | 0 | 0 | 0 | 0 | 0 | -
CCOc1ccccc1N1CCN(C(=O)c2cc(-c3cccnc3)nc3c(Cl)cccc23)CC1 | 0 | 0 | 0 | 0 | 67.5 | - | 0
O=C(CSc1ccccc1)Nc1ccc2c(c1)OCCO2 | 0 | 0 | 0 | 0 | 0 | 0 | 0
Cc1noc(C)c1COc1cccc(C(=O)Nc2ccc(Br)cc2F)c1 | 0 | 0 | 0 | 0 | 61 | 0 | 0
COc1ccc(/C=C/C(=O)c2ccc3ccccc3c2O)cc1CN1CCOCC1 | 0 | 0 | 0 | - | 0 | 0 | -
CCOC(=O)[C@]12CCCC3=C1N(CCC3)C(=O)[C@@H](CC(=O)NCCC(C)C)C2 | - | - | - | - | - | 0 | -
O=C(COc1ccccc1)Nc1cccc(-c2nc3cc4ccccc4cc3[nH]2)c1 | 0 | 0 | 0 | - | 0 | 0 | 0
CCOC(=O)Nc1nc(-c2ccccc2)c(C(=O)c2ccccc2)s1 | 0 | 0 | 0 | - | 51 | 0 | 50
CC(=O)Nc1cccc(N/C(N)=N/c2nc(C)cc(C)n2)c1 | 0 | 0 | 0 | 0 | 0 | 0 | -
COc1cc(/C=N/N(C)c2ccccc2)ccc1O | 0 | 0 | 0 | 0 | 0 | 0 | 0
Cc1ccc(CCNC(=O)C(C)n2nc(C)c3c(C)n(-c4ccccc4)nc3c2=O)cc1 (stereo not drawn) | 0 | 0 | 0 | - | 0 | 0 | -
C#CCOCCOCCOCCNc1nc(N2CCOCC2)nc(N2CCN(C(=O)[C@H](CCC(=O)O)n3cc(C(N)CC(C)C)nn3)CC2)n1 (stereo partly drawn) | - | - | - | - | - | 0 | -
COc1ccc(C(C(=O)NC(C)(C)C)N(CCO)C(=O)CCC(=O)Nc2cc(C)on2)cc1 (stereo not drawn) | 0 | 0 | 0 | - | 0 | 0 | -
CSc1ccc(/C=C/C(=O)Nc2ccccc2)cc1 | 0 | 0 | 0 | 0 | 0 | 0 | 0
COc1cc(SC)ccc1C(=O)Nc1ccc(C)cc1C | 0 | 0 | 0 | - | 0 | 0 | 0
CCOc1ccc(C(=O)CCC(=O)Nc2ccc(C)c(S(=O)(=O)N3CCCCC3)c2)cc1 | 0 | 0 | 0 | 0 | 0 | 0 | -
COc1ccc(NC(=O)Cn2nnc(-c3ccccc3NS(=O)(=O)c3ccc(OC)cc3)n2)cc1 | 0 | 0 | 0 | - | 72 | 0 | 64
SMILES | 697 NFkB inh | H9c2 protect | Gli-Sufu antag | TAG inh | Jurkat NFkB inh | COUP-TFII inh | Jurkat NFkB conf
NC(=O)c1ccsc1NC(=O)c1ccc(N2CCCC2=O)cc1 | 0 | 0 | 0 | 0 | 0 | 0 | 0
O=C(Nc1nc2ccccc2[nH]1)c1cccc(Cl)c1 | 0 | 0 | 0 | 0 | 0 | 0 | 0
CCOc1ccccc1CNC(=O)c1cc2occc2n1C | 0 | 0 | 0 | 0 | 0 | 0 | -
Oc1c(C(Nc2cccc(C(F)(F)F)c2)c2ccncc2)ccc2cccnc12 (stereo not drawn) | 0 | 0 | 0 | 0 | 0 | 0 | -
COC(=O)C1=C(C)N(Cc2ccc(Cl)cc2)C(=S)NC1c1ccc(Cl)cc1 (stereo not drawn) | - | - | - | - | - | 0 | -
CCOC(=O)CC[C@H]1CC[C@]2(CCCN(C(=O)c3ccc4ccccc4n3)C2)O1 | - | - | - | - | - | 0 | -
O=C(c1cc(Cl)nc2ccccc12)N1CCN(S(=O)(=O)c2cccc(F)c2)CC1 | 0 | 0 | 0 | 0 | 0 | 0 | -
CC(=O)Nc1nc2cc3c(cc2s1)OCO3 | 0 | 0 | 0 | 0 | 0 | 0 | -
O=C(Nc1nc2c(s1)CCCC2)c1ccc(N2C(=O)CCC2=O)cc1 | 0 | 0 | 0 | 0 | 0 | 0 | -
CCCC1=Nc2cc(C(=O)NCCCOCC)ccc2Sc2ccccc21 | 0 | 0 | 0 | 79 | 57 | 0 | 51
O=C(Nc1nc2ccccc2c(=O)s1)c1ccco1 | 0 | 0 | 0 | 0 | 64.2 | 0 | 0
CC1(C(=O)Nc2ccccc2)CCN1C(=O)Cc1ccc(-c2ccccc2)cc1 (stereo not drawn) | - | 0 | - | 0 | - | 0 | -
CCC(=O)Nc1ccc2c(c1)C(=O)c1ccccc1C2=O | 0 | 0 | 0 | - | 0 | 0 | 0
CCCN1CCS(=O)(=O)N(Cc2cn(Cc3ccc(F)cc3)nn2)C(C(=O)OC)C1 (stereo not drawn) | - | - | - | - | - | 0 | -
CCNC(=O)OC[C@H]1O[C@H](C#Cc2ccc(C(C)(C)C)cc2)C=C[C@H]1OC(C)=O | - | - | - | - | - | 0 | -
COc1ccc(C(=O)OCCN2CCN(C3CN(Cc4cn(Cc5cccc(F)c5)nn4)S(=O)(=O)C3)CC2)cc1OC (stereo not drawn) | - | - | - | - | - | 0 | -
O=C(Nc1c(-c2ccc(F)cc2)nc2ncccn12)C1CC1 | - | - | - | - | - | 0 | -
Cc1noc(C)c1COc1cccc(C(=O)OC(C)C(=O)Nc2ccc3c(c2)OCO3)c1 (stereo not drawn) | 0 | 0 | 0 | - | 58 | 0 | 0
CCOC(=O)N=Nc1c2ccccc2c2nc3no[nH]c3nc12 | 0 | 0 | 97 | - | 60 | 0 | 98
COc1ccc2oc(C(=O)Nc3ccccn3)c(C)c2c1 | 0 | 0 | 0 | 0 | 0 | 0 | 0
Cn1c(=NC(=O)c2cccc([N+](=O)[O-])c2)sc2ccccc21 | 0 | 0 | 0 | 0 | 0 | 0 | 0
COC(=O)Nc1nc2ccc(-c3n[nH]c(=O)c4ccccc34)cc2[nH]1 | 0 | 68 | 0 | 0 | 71 | 0 | 0
Cc1cc(C)n2nc(C)c(-c3ccc(Cl)cc3)c2n1 | 0 | 0 | 0 | - | 0 | 0 | -
Cc1ccc(Nc2nc(N)c3ccccc3n2)cc1C | 0 | 0 | 0 | 0 | 0 | 0 | 0
O=C(Nc1ccc(-c2nc3ccccc3o2)cc1)C1CCCO1 (stereo not drawn) | 0 | 0 | 0 | - | 0 | 0 | 0
SMILES | 697 NFkB inh | H9c2 protect | Gli-Sufu antag | TAG inh | Jurkat NFkB inh | COUP-TFII inh | Jurkat NFkB conf
CCCCCCCCN1CCS(=O)(=O)N(Cc2ccccc2)C(C(=O)OC)C1 (stereo not drawn) | - | - | - | - | - | 0 | -
CCCc1c(C(=O)Nc2ccc(F)cc2F)cnn1-c1ccccc1 | 0 | 0 | 0 | 0 | 0 | 0 | -
C=C1C(=O)O[C@H]2[C@H]1[C@H](OC(=O)/C(C)=C\C)C[C@]1(CO1)[C@@H]1[C@H](OC(C)=O)C=C(C)[C@]21O | - | 0 | 0 | 0 | - | 0 | -
C[C@@H]1ON(C)[C@H]2C[C@H]3c4cc(N5CCN(C)CC5)ccc4CCN3C[C@@H]12 | - | - | - | - | - | 0 | -
CCOc1cc(/C=N/Nc2cccc(C(=O)O)c2)ccc1OC(=O)c1ccccc1 | 0 | 0 | 0 | 0 | 58 | 0 | 0
CC(=O)c1cc(-c2ccccc2)n(CC(=O)NCc2ccccc2Cl)c1C | - | - | - | - | - | 0 | -
COC(=O)[C@]12C[C@H](CC(=O)NCc3ccccc3)C(=O)N(Cc3cccc4ccccc34)C1=C[C@H](COCc1ccccc1)O[C@@H]2C | - | - | - | - | - | 0 | -
